Measurements published in ChEMBL document CHEMBL1201862, “PubChem BioAssay data set” (2004).
Screen size: about 300,000 compounds; about 3,700 (1.2%) were called active. Another 20% or so got no clear call; they are omitted. The rule behind the calls is not given here. Many of the other results were omitted from the sample, so actives are more common in it than they were.

These compounds were tested on HEK293 (assay: qHTS for Inhibitors of binding or entry into cells for Lassa Virus. [Related pubchem assays (depositor defined):AID463114, AID540249]). Conditions: read-out: Potency.
Type: functional, Homo sapiens

**Q.** With C[C@@H]1O[C@@H](O[C@H]2C[C@@H](O)[C@]3(CO)[C@H]4[C@H](O)C[C@]5(C)[C@@H]([C@@H]6COC(=O)C6)CC[C@]5(O)[C@@H]4CC[C@]3(O)C2)[C@H](O)[C@H](O)[C@H]1O [DIHYDROOUABAIN] as the compound, how does the AC50 read?
**A.** Its AC50 is 1.58 µM (active).
